The values that follow come from PubChem BioAssay AID529 (NMMLSC, 2006).

Molecules are shown by their SMILES. The whole screen tested about 24,000 compounds, of which about 50 (0.2%) were called active. Roughly 9% stayed inconclusive and do not appear here. This excerpt belongs to a sample that is enriched for actives. Values without a mark were called inactive.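 How the source made its calls: active means inhibition above 50%; inconclusive means compound itself fluorescent, judged against control cell fluorescence; inactive means the rest.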

For this test, the target named is Integrin alpha-4 (Homo sapiens) (UniProt P13612). The test is described as follows: blockers of LDV-FITC ligand binding on VLA-4 – Jurkat cells, Mn2+ activated, primary screen (AID 529).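 Further: 0% = Mn2+ stimulated cells lacking compound and 100% = ligand binding without Mn2+.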 To be noted: LDV-FITC binding with Mn2+, flow cytometry, stronger effect = higher value, 100% = Mn2+-driven binding gain fully reversed, screened at 10 µM (by protocol). On the technique in general: In flow cytometry, cells or beads pass a laser one at a time.
Sequence of Integrin alpha-4 (Homo sapiens) (P13612 whole entry, looked up): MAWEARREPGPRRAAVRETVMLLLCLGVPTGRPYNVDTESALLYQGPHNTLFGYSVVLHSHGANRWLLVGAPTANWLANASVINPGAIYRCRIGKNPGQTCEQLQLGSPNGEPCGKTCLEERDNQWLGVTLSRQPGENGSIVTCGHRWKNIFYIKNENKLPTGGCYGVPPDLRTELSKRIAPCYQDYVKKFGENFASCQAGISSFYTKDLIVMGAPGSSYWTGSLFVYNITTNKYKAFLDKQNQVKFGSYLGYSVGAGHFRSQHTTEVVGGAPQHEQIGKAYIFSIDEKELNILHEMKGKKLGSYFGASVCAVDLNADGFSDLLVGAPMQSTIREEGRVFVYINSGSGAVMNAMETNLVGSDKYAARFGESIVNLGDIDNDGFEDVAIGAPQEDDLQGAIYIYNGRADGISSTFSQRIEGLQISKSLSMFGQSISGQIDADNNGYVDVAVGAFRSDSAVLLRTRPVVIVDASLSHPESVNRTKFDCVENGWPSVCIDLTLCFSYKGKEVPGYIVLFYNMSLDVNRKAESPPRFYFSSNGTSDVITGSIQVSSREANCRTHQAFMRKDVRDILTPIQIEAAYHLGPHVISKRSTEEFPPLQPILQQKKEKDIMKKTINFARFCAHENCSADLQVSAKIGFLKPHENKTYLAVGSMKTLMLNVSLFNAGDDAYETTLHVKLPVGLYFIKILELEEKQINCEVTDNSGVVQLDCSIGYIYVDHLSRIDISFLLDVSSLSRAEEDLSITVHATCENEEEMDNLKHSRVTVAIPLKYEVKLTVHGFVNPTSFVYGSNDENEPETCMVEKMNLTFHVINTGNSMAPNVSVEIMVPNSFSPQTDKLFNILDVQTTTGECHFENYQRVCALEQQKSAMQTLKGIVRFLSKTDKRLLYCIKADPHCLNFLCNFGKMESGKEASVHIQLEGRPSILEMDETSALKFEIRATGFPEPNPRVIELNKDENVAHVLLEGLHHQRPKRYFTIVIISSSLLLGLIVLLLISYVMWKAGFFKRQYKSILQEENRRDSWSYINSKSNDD
The term inhibition denotes the drop in the measured response relative to a control, in per cent. As for `CCOC(=O)N1CCC(NC(=O)Cn2cc3c(n2)CCCCC3)CC1`, the inhibition was -1%.
The same measure for `c1ccc(CCn2nnnc2CN2CCN(C3CCCC3)CC2)cc1`: -4.5%; for `CCOC(=O)C1CCN(C(=O)CSc2cc(=O)n(C)c3ccccc23)CC1`: -2%.
Turning to `CCOc1ccc(CNC(=O)C2CC(=O)N(C3CCCC3)C2)cc1OC` (stereo not drawn), the inhibition is 28%.
Turning to `CCCCNC(=O)c1c[nH]c2ccc(S(=O)(=O)Nc3ccc(OCC)cc3)cc2c1=O`, the inhibition was -22.5%.
For the compound `Cc1ccc(C)c(N2CCN(C(=O)CCc3nc4ccccc4[nH]3)CC2)c1`, the inhibition is -5%.
As for `CCCS(=O)(=O)C(=C1Nc2ccccc2N1)S(=O)(=O)CCC`, the figure is 0%.
As to `CCN(CC)C(=O)N1CCN(C(=O)c2ccc(C)cn2)CC1`, the inhibition is -8%.
Turning to `O=C(CSc1nc2ncccc2[nH]1)Nc1ccc2c(c1)OCCO2`, the inhibition was -23%.
Regarding `CN(C)CCCNC(=O)c1ccc2[nH]c3ccccc3c2c1`, the inhibition was -6%.
With `Cc1c(C(=O)Nc2ccccc2Cl)oc2ccc(S(=O)(=O)N3CCC4(CC3)OCCO4)cc12`, the inhibition was -8%.
For `COc1ccc(N2C(=O)C3CCCN3C2c2cccs2)cc1` (stereo not drawn), the inhibition is 8%.
On to `COc1cccc(NS(=O)(=O)c2ccc3[nH]cc(C(=O)NCCCOC(C)C)c(=O)c3c2)c1`, for which the inhibition is -26%.
With `C=C1c2cc(CC)ccc2NC(=O)N1c1ccc(C)cc1`, the inhibition was -2%.
As for `Cc1nc2ncnn2c(C)c1CCC(=O)N1CCN(C(=O)c2ccco2)CC1`, the inhibition was 10%.
As to `CCOC(=O)C1CCN(C(=O)CC2C(=O)N(Cc3ccccc3)C(C)c3nc4ccccc4n32)CC1` (stereo not drawn), the inhibition was 8%.
Take `CC(C)OCCCNC(=O)CNC(=O)c1cccs1`: the inhibition was 10%.
On to `Cc1nc(C)c2c(c1C(F)(F)F)-c1ccccc1C2(F)F`, for which the inhibition is -6.5%.
For `CCCCC(CC)C(=O)Nc1ccc(Cl)cn1` (stereo not drawn), the inhibition is -17.5%.
As for `COc1cccc(N2C(=O)C3CCCN3C2c2ccc(F)cc2)c1` (stereo not drawn), the figure is -5%; as for `O=C(CN1CCOCC1)Nc1c2c(nc3c1CCC3)CCC2`, -12%.
The same measure for `O=C(CSC1=Nc2ccccc2C2=NC(c3ccccc3)C(=O)N12)NCC1CCCO1` (stereo not drawn): 3%; for `Cc1ccc(-n2nc3c(c2NC(=O)c2ccc4c(c2)OCO4)CSC3)c(C)c1`: 13%; for `COC(=O)Cn1c(=NC(=O)CSCC(=O)Nc2cc(C)on2)sc2ccccc21`: -10.5%.
For the compound `Cc1cccn2c(=O)c3cc(C(=O)NCc4ccccn4)n(C)c3nc12`, the inhibition was 52% (active).
Regarding `O=C(Nc1nc2ccc(S(=O)(=O)N3CCCC3)cc2s1)C1CCCO1` (stereo not drawn), the inhibition is -33.5%.
As for `O=C(CN1C(=O)CSc2ncccc21)N1CCOCC1`, the inhibition was -1%.
As for `Cn1c(=O)cc(SCC(=O)N2CCCC2)c2cc(Cl)ccc21`, the figure is 2%.
Turning to `CCOc1c(OC)cc(C2C(C#N)=C(N)Oc3n[nH]c(-c4ccncc4)c32)cc1OC` (stereo not drawn), the inhibition was -15%.
Turning to `CCOC(=O)c1ccn(-c2nc(-c3ccco3)cc(C(F)(F)F)n2)n1`, the inhibition is -5%.
For `Cc1ccc(C(=O)N(CN2CCCC2=O)c2ccc(F)cc2)cc1`, the inhibition is -10%.
The same measure for `O=C1OC(NC(=O)c2ccccc2)C(N2CCOCC2)=C1Cl` (stereo not drawn): 6%; for `Brc1cnc(N2CCCC2)nc1N1CCCCC1`: -21%.
For `CN1C(=O)c2ccccc2C(C(=O)NCCCN2CCCC2)C1c1c[nH]c2ccccc12` (stereo not drawn), the inhibition is 17%.
Regarding `O=C(NCc1ccco1)c1cccn2c(=O)c3cc(Br)ccc3nc12`, the inhibition was -34%.
For the compound `Cc1cccc(CSc2nnc(Cn3c(=O)sc4ccccc43)n2C)c1`, the inhibition was 2%.
Consider `Cc1cccc(N2CCN(S(=O)(=O)c3ccc4c(c3)c(=O)n(C)c(=O)n4C)CC2C)c1` (stereo not drawn), for which the inhibition was -4%.
In the case of `O=C(NCc1cccs1)c1ccc2c(c1)ncn2C1CCCC1`, the inhibition is -10%.
In the case of `O=C(NCCCN1CCN(Cc2ccccc2)CC1)C1CCN(S(=O)(=O)N2CCCC2)CC1`, the inhibition is -27%.
For the compound `O=C(C1CCN(S(=O)(=O)c2cccs2)CC1)N1CCCCCC1`, the inhibition is -3%.
`CCOc1ccc(CCNC(=O)C2CCN(c3ccc(N4CCOCC4)nn3)CC2)cc1OCC`: the inhibition was -6%.
As for `CCCN1CCN(CCCNC(=O)CN2C(=O)COc3ccccc32)CC1`, the inhibition was 1%.
As for `CCOc1cc(S(=O)(=O)NCc2ccc3c(c2)OCO3)ccc1F`, the figure is -18.5%.
For `CCOc1ccc(C2C(C(=O)O)c3ccccc3C(=O)N2CCN2CCOCC2)cc1` (stereo not drawn), the inhibition is -12.1%.
Turning to `CN(C)S(=O)(=O)c1cccc(C(=O)Nc2cccnc2)c1`, the inhibition is -37.5%.
The same measure for `COc1ccccc1C(=O)N1CCNC(=O)C1CC(=O)Nc1ccc(Cl)cc1` (stereo not drawn): -4.5%; for `CCOc1ccc(NC(=O)N(CCC(C)C)C(C)c2ccco2)cc1` (stereo not drawn): -12%.
With `CCOC(=O)c1c(NC(=O)c2cccs2)sc(C)c1C`, the inhibition was -11.5%.
As for `N#Cc1ccc(COC(=O)Cn2nnc(-c3ccccc3)n2)cc1`, the inhibition is -9.5%.
As to `CCOC(=O)N1CCN(C(=O)c2cn(C)c3ccc(S(=O)(=O)N4CCCC4)cc3c2=O)CC1`, the inhibition is -13%.
As for `COc1ccccc1CNC(=O)Cn1cc2c(n1)CCCC2`, the inhibition was -2%.
With `CCn1cc(C(=O)NCC2CCCO2)c(=O)c2cc(S(=O)(=O)N3CCCCC3)ccc21` (stereo not drawn), the inhibition is 20%.
As for `CCOC(=O)CN1CC23C=CC(O2)C(C(=O)Nc2ccc(F)cc2)C3C1=O` (stereo not drawn), the inhibition was -44.5%.
As for `O=C(NCc1ccc2c(c1)OCO2)C1CCCN(S(=O)(=O)c2cccs2)C1` (stereo not drawn), the inhibition was 3%.
Consider `OCc1nc(CO)n(Cc2ccccc2)n1`, for which the inhibition is -2.3%.
As to `C=CCSc1nnc(Cn2c(=O)sc3ccccc32)n1C`, the inhibition was 5%.
As to `CC1(C)CC(O)C(CCC(O)c2ccccc2)C(C)(C)N1` (stereo not drawn), the inhibition was -6%.
As for `O=C(NC(=O)c1ccc(Cl)c(Cl)c1)OC1CCS(=O)(=O)C1` (stereo not drawn), the figure is -4%; as for `COc1ccc(CNC(=O)C2CCN(S(=O)(=O)N3CCOCC3)CC2)cc1`, 3%; as for `CCn1c(=O)cc(SCC(=O)NCc2ccc3c(c2)OCO3)c2ccccc21`, 5%.
As to `O=S(=O)(NCc1ccccc1Cl)c1cnc[nH]1`, the inhibition was -2%.
Turning to `CCOC(=O)C1(c2ccccc2)NC(c2ccc(N(C)C)cc2)C2C(=O)N(C)C(=O)C21` (stereo not drawn), the inhibition is -13%.
The same measure for `COc1cccc(OCC(=O)Nc2ccccc2C(N)=O)c1`: -12%; for `CCn1ncc(C2=NOC(C(=O)N3CCN(c4ccccc4)CC3)C2)c1C` (stereo not drawn): 7%; for `Cn1c(=O)cc(OCCCC(=O)N2CCN(Cc3ccc4c(c3)OCO4)CC2)c2ccccc21`: 7%.
For `COCCn1c(=O)[nH]c2cc(C(=O)NCc3cccnc3)ccc2c1=O`, the inhibition is -22%.
Take `C=CCN(CC=C)C(=O)CN1C(=O)c2ccccc2C1=O`: the inhibition was -1%.
As for `CCOc1ccc(C(=O)N(Cc2ccc(N(C)C)cc2)C2CCS(=O)(=O)C2)cc1` (stereo not drawn), the figure is -24.5%.
Consider `OCCNCCCCOc1ccccc1F`, for which the inhibition was -13.5%.
Consider `O=C(CN1CCN(C(=O)c2cccc(F)c2)CC1)Nc1ccccc1F`, for which the inhibition was 7%.
In the case of `Cc1ccc(C)c(NC(=O)CSc2nnc(Cc3cccn3C)n2-c2ccc(F)cc2)c1`, the inhibition is 10%.
Regarding `COc1ccc(S(=O)(=O)NC2(C(F)(F)F)N=C3SCCN3C2=O)cc1` (stereo not drawn), the inhibition was -5%.
`Cc1ccc2c(c1)N(CCCC(=O)NCc1cccnc1)C(=O)CO2`: the inhibition was -5%.
As for `CCCCc1nccn1CCn1ccnc1CCCC`, the figure is -5%; as for `Cc1cc(=O)n2nc(N3CCCC3C(=O)NCCCN3CC(C)CC(C)C3)sc2n1` (stereo not drawn), -1%; as for `CCCS(=O)(=O)N1CCN(C(=O)c2cccs2)CC1`, -15%.
For `CCCCOC(=O)NCN1C(=O)C2C3C=CC(C3)C2C1=O` (stereo not drawn), the inhibition was -15%.
`COc1cc(C2C(C(=O)Nc3ccc(F)cc3)=C(C)Nc3nc(CCCO)nn32)cc(OC)c1OC` (stereo not drawn): the inhibition is -7%.
Turning to `O=C(Cn1c(=O)n(Cc2ccco2)c(=O)c2ccccc21)NCC1CCCO1` (stereo not drawn), the inhibition was -8.5%.
The same measure for `O=C(CN1C(=O)CCS(=O)(=O)c2ccccc21)NCc1ccc(F)cc1`: -3%; for `CCOC(=O)C1CCN(C(=O)C2CCN(S(=O)(=O)c3c(C)noc3C)CC2)CC1`: 10%; for `CCCC(NC(=O)c1ccccc1)c1nc2ccccc2n1Cc1ccc(C(=O)OC)o1` (stereo not drawn): 1%.
Turning to `COc1ccccc1CNC(=O)CCCn1c(=O)c2ccccc2n(CC(=O)NC2CCCC2)c1=O`, the inhibition was -2%.
As for `CC(=O)NC(C)c1nc2ccccc2n1Cc1ccccc1F` (stereo not drawn), the inhibition is 1%.
Turning to `Cc1onc(-c2ccccc2Cl)c1C(=O)NCCn1ccc2ccccc21`, the inhibition was -7%.
With `Cc1cc(C)c2c(n1)nn1c(N3CCOCC3)cc(C)nc21`, the inhibition is -14%.
Regarding `COc1ccc(NC(=O)CN2CCN(S(=O)(=O)c3ccc(F)cc3)CC2)cc1Cl`, the inhibition was 9%.
The same measure for `CSC1=NCCN1C(=O)c1ccc(S(=O)(=O)N2CCOCC2)cc1`: 1%; for `COc1ccc(OC)c(C2N(c3ccccn3)C(=O)C3CCCN32)c1` (stereo not drawn): -11%.
With `Cc1ccc(NC(=O)CSc2nnc(-c3cnccn3)n2Cc2ccco2)cc1C`, the inhibition is -19.5%.
For `COc1ccc(S(=O)(=O)NC(CC(=O)NCc2ccccc2OC)c2ccco2)cc1` (stereo not drawn), the inhibition is 3%.
Regarding `CC(Sc1sc(=S)sc1SC(C)C(=O)O)C(=O)O` (stereo not drawn), the inhibition was -53.5%.
As for `CCCCN=C(N)/C(C(=O)OCC)=C(\O)c1ccc(OC)cc1`, the figure is 9%; as for `O=C(CC(NS(=O)(=O)c1ccc(Cl)cc1)c1ccco1)NC1CCCC1` (stereo not drawn), 1%; as for `COc1ccc(CCNC(=O)CSc2nnc(CNC(=O)c3cccs3)o2)cc1OC`, 13%.
The same measure for `COc1cc2[nH]c(=O)n(CCC(=O)NC3CCN(Cc4ccccc4)CC3)c(=O)c2cc1OC`: 11%; for `Cc1ccc(C)c(N(CC(=O)NCc2ccco2)C(=O)CCC(=O)Nc2ccccn2)c1`: -3%; for `O=C1c2ccncc2C(=O)N1C1CCCCC1`: 3%.
`O=c1c2[nH]c3ccc(Cl)cc3c2ncn1Cc1ccccn1`: the inhibition was -1%.
Consider `CCN(CC(=O)Nc1ccc2c(c1)OCCO2)Cc1cc(=O)oc2cc(C)c(C)cc12`, for which the inhibition is -1.5%.
As for `CCOC(=O)c1sc(=S)n(-c2cccc(OC)c2)c1N`, the inhibition was -4%.
As for `Cc1cc(=O)n2nc(N3CCCC(C(=O)N4CCN(C)CC4)C3)sc2n1` (stereo not drawn), the figure is -12.3%.
As for `Cc1oc(C)c(C(=O)NCCCC(=O)O)c1C(=O)NCCCC(=O)O`, the figure is 5%.
